Assay results reported in PubChem BioAssay.
Activity calls are given as the source filed them. Unless noted, no rule for the calls is given here.

Legend:
[1] = tested on: Wnt5a (protein binding on small-molecule microarray); experiment: Wnt5a binders on small-molecule microarray, primary screen, biophysical, 635/667 nm fluorescence (AID 1142); details: 635 nm fluorescence, higher = more signal;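 also: fluorescence read at 667 nm with signal to noise per printed feature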
[2] = cell viability in Huh7 cells, primary screen, cytotoxicity control for HCV replication inhibitor project, CellTiter-Glo luminescence, basal, 48 h (AID 1143); details: Huh7 HCV replicon, higher = more signal, called active from +8 up or from −8 down;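 also: Huh7 hepatoma cells carrying a hepatitis C replication reporter with no stimulus; test concentration not given here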
[3] = P. aeruginosa biofilm formation inhibitors, primary screen, PAO1 strain, BacTiter-Glo luminescence, LB-PBS (AID 1144); details: 12 h, higher = more signal
[4] = CREB reporter modulators without forskolin, primary screen, cell-based, PC12, CRE-LacZ reporter, unstimulated (AID 1145); details: no forskolin, luminescence, 4.5 h, higher = more signal, called active from +8 up or from −8 down
[5] = CREB reporter modulators under forskolin, primary screen, cell-based, PC12, CRE-LacZ reporter, forskolin-stimulated (AID 1146); details: luminescence, 4.5 h, higher = more signal, called active from +8 up or from −8 down;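 also: PC12 cells with 6xCRE LacZ reporter stimulated by forskolin 10 µM; beta-galactosidase reporter signal reflecting CREB driven transcription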
[6] = target: Streptavidin (Streptomyces avidinii) (UniProt P22629); experiment: streptavidin binders on small-molecule microarray, primary screen, artefact control for SMM compound annotation, biophysical, 635/667 nm fluorescence (AID 1147); details: streptavidin binding, higher = more signal;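 also: signal reflects streptavidin binding to arrayed compounds as a control protein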
Chain of Streptavidin (Streptomyces avidinii) (P22629 whole entry, looked up): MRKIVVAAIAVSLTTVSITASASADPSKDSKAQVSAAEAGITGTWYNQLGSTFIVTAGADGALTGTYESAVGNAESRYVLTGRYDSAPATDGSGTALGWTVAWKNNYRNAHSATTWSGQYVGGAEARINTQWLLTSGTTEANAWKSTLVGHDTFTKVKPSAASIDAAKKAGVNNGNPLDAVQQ

[7] = small-molecule binders of probe aInhba, primary screen, biochemical, small-molecule microarray, 635/667 nm fluorescence (AID 1148); details: higher = more signal;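 also: score merges 667nm spot fluorescence with signal-to-noise for antibody binding to printed compounds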
Torsin-1A (Homo sapiens) [8] = target: Torsin-1A (Homo sapiens) (UniProt O14656); experiment: torsin A binders from cell lysate, primary screen, small-molecule microarray, wild-type, 635/667 nm (AID 1149); details: COS7 hTOR1A-WT lysate, 635 nm fluorescence, higher = more signal
Chain of Torsin-1A (Homo sapiens) (O14656 whole entry, looked up): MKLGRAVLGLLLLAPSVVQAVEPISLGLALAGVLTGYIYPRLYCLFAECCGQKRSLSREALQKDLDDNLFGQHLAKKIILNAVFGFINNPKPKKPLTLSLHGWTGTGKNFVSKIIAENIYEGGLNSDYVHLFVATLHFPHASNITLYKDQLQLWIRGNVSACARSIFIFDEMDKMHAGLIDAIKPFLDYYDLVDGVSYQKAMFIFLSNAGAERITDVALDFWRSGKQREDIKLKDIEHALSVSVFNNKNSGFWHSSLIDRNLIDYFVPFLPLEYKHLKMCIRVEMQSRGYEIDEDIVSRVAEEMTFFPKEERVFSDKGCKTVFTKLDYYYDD

Torsin-1A (Homo sapiens) [9] = target: Torsin-1A (Homo sapiens) (UniProt O14656); experiment: small-molecule binders of mutant TOR1A in lysate, primary screen, cell lysate, small-molecule microarray, COS7 lysate, 635/667 nm fluorescence (AID 1150); details: COS7 hTOR1A mutant lysate, 635 nm fluorescence, higher = more signal;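 also: score pools 667 nm emission and signal to noise measuring lysate protein binding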
[10] = tested on: Sonic hedgehog protein (Shh); experiment: small-molecule binders of Shh protein, primary screen, biochemical, small-molecule microarray, 635/667 nm fluorescence (AID 1151); details: small-molecule microarray binding, 635 nm fluorescence; higher = more signal;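 also: Shh protein binding to compounds spotted on small-molecule microarray slides; score combines spot fluorescence intensity with signal-to-noise across triplicate slides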

SMILES | composite z-score [1] | z-score [2] | z-score [3] | z-score [4] | z-score [5] | composite z-score [6] | composite z-score [7] | composite z-score (Torsin-1A (Homo sapiens) [8]) | composite z-score (Torsin-1A (Homo sapiens) [9]) | composite z-score [10]
O=C1O[C@@H](c2ccccc2)[C@@H](c2ccccc2)N2[C@@H](c3ccc(O)cc3)[C@]3(C(=O)Nc4ccc(C#CC5=CCCCC5)cc43)[C@@H](C(=O)N3CCN(c4ncccn4)CC3)[C@H]12 | 0.326 | -3.76 (inactive) | -1.07 (inactive) | -1.14 (inactive) | -0.286 (inactive) | 0.448 | 0.0633 | 0.6 | 0.836 | 1.21
COCCOC(=O)N1C(=O)[C@@]2(c3cc(C#Cc4ccc(OC)cc4)ccc31)[C@H](C(=O)N1CCN(c3ncccn3)CC1)[C@H]1C(=O)O[C@H](c3ccccc3)[C@H](c3ccccc3)N1[C@@H]2c1ccccc1OCCO | -0.0175 | -0.651 (inactive) | -1.1 (inactive) | -0.467 (inactive) | -0.638 (inactive) | 0.103 | -0.215 | 0.236 | 0.0863 | 1.01
COCCOC(=O)N1C(=O)[C@@]2(c3cc(C#CC4(O)CCCCCC4)ccc31)[C@H](C(N)=O)[C@H]1C(=O)O[C@H](c3ccccc3)[C@H](c3ccccc3)N1[C@@H]2c1ccccc1OCCO | 0.507 | -6.12 (inactive) | 0.533 (inactive) | 0.0921 (inactive) | 0.0643 (inactive) | 0.143 | -0.522 | 0.329 | 0.445 | 1.34
COCCOC(=O)N1C(=O)[C@@]2(c3ccccc31)[C@H](C(=O)N1CCN(c3ncccn3)CC1)[C@H]1C(=O)O[C@H](c3ccccc3)[C@H](c3ccccc3)N1[C@@H]2c1ccc(OCCO)cc1 | 0.561 | -1.12 (inactive) | -0.236 (inactive) | 1.3 (inactive) | -0.599 (inactive) | 1.19 | 0.336 | 0.281 | 0.59 | 1.82
O=C1c2ccccc2[C@](Cc2ccccc2I)(C(=O)NCc2ccccc2)[C@H](c2ccc(CO)cc2)N1C1CCCCC1 | 0.52 | -4.84 (inactive) | -0.479 (inactive) | 0.0655 (inactive) | -0.183 (inactive) | 1.71 | 0.295 | 0.326 | 0.489 | 1.75
CC(=O)n1cc(C(O)C2C=CC3C(=O)N(c4ccccc4)C(=O)C3N2Nc2ccccc2)c2ccccc21 (stereo not given) | 0.689 | -3.34 (inactive) | -0.504 (inactive) | 0.436 (inactive) | -0.507 (inactive) | 0.862 | 0.426 | 0.14 | 1.08 | 0.497
C=C(/C(=C/C[C@@H](OC(=O)c1ccncc1)c1ccc(OCCO)cc1)c1cc(C(=O)OC)ccc1OC)C(C)C | 0.308 | -1.79 (inactive) | -0.745 (inactive) | 2.06 (inactive) | 0.96 (inactive) | 0.747 | -0.271 | 0.0376 | 0.266 | 1.7
C=CCNC(=O)[C@H]1[C@@H]2C(=O)O[C@@H](c3ccccc3)[C@@H](c3ccccc3)N2[C@@H](c2ccccc2OCCO)[C@]12C(=O)N(C(=O)OCCOC)c1ccc(C#CC3=CCCCC3)cc12 | 0.356 | -4.73 (inactive) | 1.37 (inactive) | -0.333 (inactive) | 0.371 (inactive) | 1.08 | 0.423 | 1.02 | 0.798 | 0.826
COCCOC(=O)N1C(=O)[C@@]2(c3ccccc31)[C@H](c1ccc(OCCO)cc1)N1[C@H](c3ccccc3)[C@H](c3ccccc3)OC(=O)[C@H]1[C@@H]2C(=O)Nc1nc2ccccc2s1 | 0.528 | -1.49 (inactive) | -0.58 (inactive) | 0.505 (inactive) | 11.9 (active) | 0.962 | 0.239 | 0.73 | 0.558 | 1.1
CN(C)CCCN1C(=O)[C@@]2(c3ccc([N+](=O)[O-])cc3)CC(=O)N(CC34CC5CC(CC(C5)C3)C4)[C@@H]2c2ccc(CO)cc21 | -0.199 | 0.278 (inactive) | 0.878 (inactive) | -0.0259 (inactive) | -0.598 (inactive) | -0.472 | -0.0963 | -0.524 | -0.17 | 0.0109
C=CCC(OC(C)=O)[C@@H]1[C@@H](N(Cc2ccc(-c3ccccc3)cc2)C(=O)c2cccc3ccccc23)c2cc(OCCCO)ccc2N1C(=O)Cc1ccc2ccccc2c1 (stereo not given in full) | -0.195 | -1.31 (inactive) | 0.457 (inactive) | 0.423 (inactive) | -0.481 (inactive) | -0.0695 | -0.17 | 0.0517 | 0.12 | 0.39
O=C(CS)NCCCCCCNC(=O)[C@H]1C[C@H]2C(=O)N[C@@H](Cc3ccccc3)C(=O)N2[C@H]1c1cccc(OCCO)c1 | 1.02 | 0.0054 (inactive) | -0.885 (inactive) | 0.285 (inactive) | -0.579 (inactive) | 1.22 | 0.177 | 0.78 | 1.06 | 1.72
C[C@H]1C2=C3C(CC[C@H]4C(OCc5ccc(F)cc5C(F)(F)F)OC[C@](C)([C@@H]34)N(C(=O)OC(C)(C)C)C2)C2COC(=O)OCC21 (stereo not given in full) | 0.163 | -1.13 (inactive) | -0.318 (inactive) | 0.201 (inactive) | 0.796 (inactive) | 1.29 | 0.0992 | 0.639 | 0.988 | -0.789
CN1C(=O)C2C=CC(C(O)c3c(F)cccc3Cl)N(Nc3ccccc3)C2C1=O (stereo not given) | 0.438 | 1.01 (inactive) | 0.402 (inactive) | 0.433 (inactive) | 0.928 (inactive) | 1.53 | 0.0374 | -0.353 | -0.562 | -0.206
C=CCN1C(=O)[C@]2(CC=C)N=C(c3ccc(OCCCO)cc3)O[C@@H]2c2ccccc21 | 0.731 | -4.15 (inactive) | 0.312 (inactive) | 0.796 (inactive) | -0.953 (inactive) | 0.842 | 0.296 | 0.265 | 0.538 | 1.65
COc1cc(CO)cc(I)c1O[C@H]1C=C(C(=O)NCCO)C[C@@H](NCc2ccccc2F)[C@@H]1O | -0.145 | -0.466 (inactive) | -0.251 (inactive) | 9.26 (active) | -1.22 (inactive) | -0.0401 | -0.128 | 0.235 | -0.175 | 0.485
C[C@@H]1ON(c2ccc(C(=O)OC(C)(C)C)cc2)[C@H](c2ccc(Br)cc2)[C@H]1C(=O)N1C(=O)OC[C@H]1Cc1ccccc1 | 0.232 | -1.09 (inactive) | 1 (inactive) | 2.04 (inactive) | 0.289 (inactive) | 1.03 | 0.0301 | 0.673 | 0.644 | 0.991
CC(C)NC(=O)[C@@]1(C)c2ccccc2C(=O)N(C(C)C)[C@H]1c1ccc(CO)cc1 | -0.79 | 0.0942 (inactive) | -0.272 (inactive) | 0.0924 (inactive) | 0.626 (inactive) | -1.35 | -0.197 | -3.17 | -2.55 | 0.133
O=C(O)[C@H]1C[C@H]2C(=O)N3CCC[C@H]3C(=O)N2[C@H]1c1cccc(OCCO)c1 | 0.188 | -0.716 (inactive) | 0.0521 (inactive) | 0.818 (inactive) | 0.0548 (inactive) | -0.0748 | -0.154 | 0.847 | 1.57 | 0.643
CN(C)C(=O)[C@@]1(Cc2ccccc2N=[N+]=[N-])COC(c2ccc(OCCCO)cc2)=N1 | 0.932 | -2.68 (inactive) | 0.618 (inactive) | 0.942 (inactive) | 0.646 (inactive) | 0.726 | -0.0171 | 0.425 | 0.837 | -0.215
CN(C)CCCNC(=O)[C@@]1(C)c2ccccc2C(=O)N(Cc2cc(C(F)(F)F)cc(C(F)(F)F)c2)[C@H]1c1ccc(CO)cc1 | -0.284 | -4.27 (inactive) | -0.391 (inactive) | 0.234 (inactive) | -0.227 (inactive) | -0.95 | 0.0275 | -0.639 | -0.774 | -0.584
CC(C)(C)OC(=O)CC[C@@]1(C(=O)O)N=C(c2ccc(OCCCO)cc2)O[C@@H]1c1ccccc1 | -0.181 | -0.97 (inactive) | -0.335 (inactive) | -0.94 (inactive) | -0.374 (inactive) | 0.0425 | 0.0154 | 0.961 | 0.694 | -0.736
O=C1NC(=O)C2C1C=CC(C(O)c1cc(C(F)(F)F)cc(C(F)(F)F)c1)N2Nc1ccc(Cl)cc1Cl (stereo not given) | 0.465 | -1.32 (inactive) | -0.673 (inactive) | -0.329 (inactive) | 0.78 (inactive) | 0.416 | 0.069 | -0.371 | 0.357 | -0.384
[N-]=[N+]=NCc1ccccc1C[C@@]1(C(=O)N2CCCCC2)N=C(c2ccc(OCCCO)cc2)O[C@@H]1c1ccccc1N=[N+]=[N-] | -0.269 | -3.28 (inactive) | 1.48 (inactive) | 0.596 (inactive) | -1.16 (inactive) | 0.75 | -0.209 | 0.704 | 0.826 | 0.0369
[N-]=[N+]=NCc1ccccc1[C@H]1OC(c2ccc(OCCCO)cc2)=N[C@@]1(CCS(=O)(=O)c1ccccc1)C(N)=O | 0.524 | -0.0602 (inactive) | 0.456 (inactive) | -0.678 (inactive) | 0.237 (inactive) | 1.8 | 0.182 | 1.87 | 1.76 | -0.384
COC(=O)[C@@]1(Cc2ccccc2)[C@H]2c3cc(C(=O)N4CCCC4)n(Cc4ccsc4Br)c3C[C@H]2CN1C(=O)c1ccccc1 | 0.38 | -3.12 (inactive) | 0.389 (inactive) | 0.201 (inactive) | -0.813 (inactive) | 1.21 | 0.407 | 0.147 | 0.894 | -1.01
COCCOC(=O)N1C(=O)[C@@]2(c3cc(C#CC4(O)CCCCCC4)ccc31)[C@H](c1ccccc1OCCO)N1[C@H](c3ccccc3)[C@H](c3ccccc3)OC(=O)[C@H]1[C@@H]2C(N)=O | 0.448 | -6.31 (inactive) | 0.754 (inactive) | 0.245 (inactive) | 0.0169 (inactive) | 0.421 | -0.0494 | 0.749 | 0.761 | 1.97
